Publication PMC6602471
Over roughly 1,300 sequences, “log fluorescence intensity” has its median near 8.9; the highest 2% begin near 13. What follows is part of a selection rich in the highest values, with near analogues and random picks from the rest.

Biological target: T1, ELK1 (Homo sapiens, UniProt P19419 1-428)
T1 sequence: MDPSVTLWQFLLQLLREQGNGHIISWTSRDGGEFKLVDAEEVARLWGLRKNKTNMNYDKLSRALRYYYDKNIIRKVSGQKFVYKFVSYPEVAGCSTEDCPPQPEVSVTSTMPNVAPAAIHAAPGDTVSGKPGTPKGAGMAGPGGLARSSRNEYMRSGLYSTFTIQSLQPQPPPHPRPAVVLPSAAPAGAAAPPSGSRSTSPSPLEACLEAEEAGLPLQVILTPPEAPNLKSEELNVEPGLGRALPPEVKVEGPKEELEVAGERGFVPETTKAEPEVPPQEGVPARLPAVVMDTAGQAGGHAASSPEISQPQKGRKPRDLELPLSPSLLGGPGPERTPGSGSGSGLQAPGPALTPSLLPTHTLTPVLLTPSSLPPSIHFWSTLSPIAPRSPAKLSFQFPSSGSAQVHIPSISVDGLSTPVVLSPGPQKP
Test: custom PBM; custom protein-binding microarray; buffer, salt, pH and temperature not stated; high values mean tight binding
Settings: dsDNA, one strand shown

Sequence | binding signal
GCTGCTGCGTTGCATACCCCACCGGATGTGACCCCGGTCTTGATTCGCTTGACGCTGCTG | 10.1 log fluorescence intensity
TACTGACTTATATATGCGAATGCACATGAATAGCCCGTCTTGATTCGCTTGACGCTGCTG | 8.94 log fluorescence intensity
GGAAAAAGGCCCAGGGTAACACCGGAATTGGGCTTAGTCTTGATTCGCTTGACGCTGCTG | 9.46 log fluorescence intensity
GTGTCTAGGATCCCATCCAACACACGTGTTAAAATGGTCTTGATTCGCTTGACGCTGCTG | 8.94 log fluorescence intensity
CGGAAGTGTCGTAAACCTCGGATATCCGGTTCTTCTGTCTTGATTCGCTTGACGCTGCTG | 12.2 log fluorescence intensity
GCTGCTGCGGTGCCTACCCCACCGGATGTGACCCCGGTCTTGATTCGCTTGACGCTGCTG | 10.3 log fluorescence intensity
CGGAAGCGTCGTAAACGTCGGATATCCGGTTCTTCTGTCTTGATTCGCTTGACGCTGCTG | 12.5 log fluorescence intensity
TACTGAGTTATATATGCGAATGCACATGAATAGACCGTCTTGATTCGCTTGACGCTGCTG | 8.97 log fluorescence intensity
GTGTATAGGATCCCATCCAACACACGTGTTACAATGGTCTTGATTCGCTTGACGCTGCTG | 9.02 log fluorescence intensity
TAAAGGGAACACGGTTGTGGTAGTTCCGGGTATTAAGTCTTGATTCGCTTGACGCTGCTG | 11.2 log fluorescence intensity
GGAAAAAGGCCCAGGGTTACACCGGAAGTGGGCTTAGTCTTGATTCGCTTGACGCTGCTG | 11 log fluorescence intensity
CAGCATAGGACTTCTTCCCTGAAGAAATTGATAACCGTCTTGATTCGCTTGACGCTGCTG | 8.96 log fluorescence intensity
GGAAAAAGGCACAGGGTAACACCGGAAGTGGGCTTAGTCTTGATTCGCTTGACGCTGCTG | 11 log fluorescence intensity
CGGAAGTGTCGTTAACGTCGGATATCCGGTTCTTCTGTCTTGATTCGCTTGACGCTGCTG | 12.6 log fluorescence intensity
TAAAGGGAAGACGGTCGTGGTAGTTCCGGGTATTAAGTCTTGATTCGCTTGACGCTGCTG | 11.3 log fluorescence intensity
GATTAATATCTGCCCTTATTCGCACGTGCCATAACAGTCTTGATTCGCTTGACGCTGCTG | 8.95 log fluorescence intensity
GGAAAAAGGCCCAGGGCAACACCGGAAGTGGGCTTAGTCTTGATTCGCTTGACGCTGCTG | 10.9 log fluorescence intensity
CGGAAGTGTCGTAAACGTCTGATATCCGGTTCTTCTGTCTTGATTCGCTTGACGCTGCTG | 11.1 log fluorescence intensity
CTGGGACTTGACCCAACTCTGCCACGTGGGGCGTTTGTCTTGATTCGCTTGACGCTGCTG | 8.94 log fluorescence intensity
GTGTATAGGATCCCATCCAACACACGTGTTCAAATGGTCTTGATTCGCTTGACGCTGCTG | 8.97 log fluorescence intensity

Sequence | binding signal
CAGCATAGGACTTCTTCCCTGAAGCAATAGATAACCGTCTTGATTCGCTTGACGCTGCTG | 8.97 log fluorescence intensity
TAAAGGGAAGACGGATGTGGTAGTTCCGGGTATTAAGTCTTGATTCGCTTGACGCTGCTG | 12.6 log fluorescence intensity
CTGGGACTTGACCCAAATCTGCCACGTGGGTCGTTTGTCTTGATTCGCTTGACGCTGCTG | 9 log fluorescence intensity
CGGAAGTGTCGTAAACGTCGGATATCCGGTTCTTCCGTCTTGATTCGCTTGACGCTGCTG | 13 log fluorescence intensity
GGAAAAAGCCCCAGGGTAACACCGGAAGTGGGCTTAGTCTTGATTCGCTTGACGCTGCTG | 10.8 log fluorescence intensity
GGAAAAAGGCCCAGGGTAACACCGGAAGTGGGCGTAGTCTTGATTCGCTTGACGCTGCTG | 10.9 log fluorescence intensity
CAGCATAGGACTTCTTCCCTGAAGCAATTGATACCCGTCTTGATTCGCTTGACGCTGCTG | 8.91 log fluorescence intensity
CACAATTTTTACAGTAATGTAGTACGCGTAACTCCTGTCTTGATTCGCTTGACGCTGCTG | 9.01 log fluorescence intensity
CTGGGACTTGACCTAACTCTGCCACGTGGGTCGTTTGTCTTGATTCGCTTGACGCTGCTG | 8.92 log fluorescence intensity
CTGGGACTTGACCCAACTCTGCCACGTGGGTCGTATGTCTTGATTCGCTTGACGCTGCTG | 8.98 log fluorescence intensity
CGGAAGTGTCGTAAACTTCGGATATCCGGTTCTTCTGTCTTGATTCGCTTGACGCTGCTG | 12.3 log fluorescence intensity
CGGAAGTATCGTAAACGTCGGATATCCGGTTCTTCTGTCTTGATTCGCTTGACGCTGCTG | 12 log fluorescence intensity
GGAAAGAGGCCCAGGGTAACACCGGAAGTGGGCTTAGTCTTGATTCGCTTGACGCTGCTG | 10.8 log fluorescence intensity
TGTCGGGTAAGGGAATGTAGATCACGTGAATGAAGAGTCTTGATTCGCTTGACGCTGCTG | 9.1 log fluorescence intensity
TGTCGGGTAAGGGAATGTACATCACGTGAATGAAAAGTCTTGATTCGCTTGACGCTGCTG | 8.92 log fluorescence intensity
TCCGGCTCCCAGCTCCACCCACTTCAGGCCTTGTAGGTCTTGATTCGCTTGACGCTGCTG | 8.92 log fluorescence intensity
CGGAAGTGTCGTAAACGTCGGATATCCGGTTCTTGTGTCTTGATTCGCTTGACGCTGCTG | 12.6 log fluorescence intensity
CTGGGATTTGACCCAACTCTGCCACGTGGGTCGTTTGTCTTGATTCGCTTGACGCTGCTG | 9.02 log fluorescence intensity
CTGAAGTGTCGTAAACGTCGGATATCCGGTTCTTCTGTCTTGATTCGCTTGACGCTGCTG | 12.3 log fluorescence intensity
GGAAAAAGGCCCAGGGTACCACCGGAAGTGGGCTTAGTCTTGATTCGCTTGACGCTGCTG | 11.1 log fluorescence intensity
